# Measured values as given in the supplement of paper PMC6555819.
# Assays:
# Assay in all cases: PBM binding z-score (relative to random genomic background probes); higher = stronger binding; sequences stand for … in GC…GCGATTGACAGCGTAGAATGAAGG
# [1] = test system: FXR:RXRa (NR concentration 270 nM, RXRa partner concentration 90 nM)
# Procedure, shortened: (§1)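 Ligand-free nuclear receptor dimers were bound for 1 h to custom Agilent 4×180K protein-binding microarrays. Detection used antibodies against each partner (one per run). Binding z-scores rest on regression-normalized fluorescence, with random background probes as the reference.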
# [2] = test system: LXRa:RXRa (NR concentration 270 nM, RXRa partner concentration 90 nM)
# Procedure, shortened: as §1
# [3] = test system: LXRa homodimer (NR concentration 270 nM)
# Procedure, shortened: as §1
# [4] = test system: LXRb:RXRa (NR concentration 270 nM, RXRa partner concentration 90 nM)
# Procedure, shortened: as §1
# [5] = test system: LXRb homodimer (NR concentration 270 nM)
# Procedure, shortened: as §1
# [6] = test system: PPARa:RXRa (NR concentration 270 nM, RXRa partner concentration 90 nM)
# Procedure, shortened: as §1
# [7] = test system: PPARg:RXRa (NR concentration 180 nM, RXRa partner concentration 90 nM)
# Procedure, shortened: as §1
# [8] = test system: PPARg:RXRa 270nM:90nM, anti-RXR (NR concentration 270 nM, RXRa partner concentration 90 nM)
# Procedure, shortened: as §1
# [9] = test system: PPARg:RXRa 30nM:10nM, anti-RXR (NR concentration 30 nM, RXRa partner concentration 10 nM)
# Procedure, shortened: as §1
# [10] = test system: PPARg:RXRa 90nM:30nM, anti-RXR (NR concentration 90 nM, RXRa partner concentration 30 nM)
# Procedure, shortened: as §1
Sequence,PBM binding z-score [1],PBM binding z-score [2],PBM binding z-score [3],PBM binding z-score [4],PBM binding z-score [5],PBM binding z-score [6],PBM binding z-score [7],PBM binding z-score [8],PBM binding z-score [9],PBM binding z-score [10]
ACTAGCAGGCGAAGTTTGGGTCACTCAAACAAAG,-0.1,-0.222,-0.509,0.307,-0.961,1.22,-0.19,0.0876,-0.449,-0.106
TCTTATAGGTAAACAGGTGAAAGTCCGTAAGTTA,1.1,1.01,0.0286,0.875,0.307,2.34,2.7,3.52,4.06,3.86
AGTATGAGGTTATACGTAGATCAGGGAAGAAAGT,1.82,2.03,0.26,1.56,0.204,2.46,1.32,1.2,0.646,1.07
TGTCCAAGTTCAAAGGTAACGTAAGTATCCACAC,4.56,4.49,1.09,3.06,0.689,4.29,4,4.65,2.1,4.16
CCTAACGGGTCAAGGTTATAGCACGGGTGGTACG,4.72,3.16,0.175,2.46,0.225,4.48,3.41,3.67,1.21,2.39
GCAGACTGGTGAAACGCAGGTAACTCAGGGTGGC,-0.987,-0.932,-0.841,-1.19,-1.45,-1.12,-0.00355,-0.98,-0.852,-1.12
TCTTGTAGATCAGCAAGTTAAGAAAGCTGGCCAA,-0.13,-0.113,-0.739,-0.0484,-0.743,0.316,-0.599,1.24,2.5,1.78
ACTATTAGTTGACTTTGGGCAACCGATACGACGC,0.0915,0.0714,0.0306,0.155,0.67,-0.00502,0.965,0.394,0.326,0.537
TAGCATAGGTCATTCAGGGGCCAGTATAGAAAGC,6.82,5.38,1.82,4.56,1.73,5.15,3.49,4.27,1.5,3.18
TCTAGTTGGTCACGTAGGTCACACACGACGGGTA,2.06,1.85,1.01,2,0.514,2.78,2.17,3.05,3.43,3.35
CAAACTAGGTCACCGGAACGTCAAAGTCCGCATG,4.29,3.3,0.469,2.42,0.773,5.75,8.87,7.2,4.82,6.94
AATATTAGTTGACTTAGGGCAACCGATACGACGC,0.123,0.163,0.741,0.405,0.26,0.162,1.09,0.355,0.448,0.286
TATACAGGGTCAAAGGACAGAGTACGAATGTCGA,7.39,6.09,2.79,4.85,2.96,6.24,7.83,6.55,4.83,5.84
AGACTGAGGTTATACGTAGATCAGGGAAGAAAGT,1.99,2,0.184,1.55,-0.196,2.58,0.936,0.937,0.367,0.756
AGAATAAGGTTATACGTAGATCAGGGAAGAAAGT,1.99,1.9,0.223,1.56,0.0959,2.65,1.67,1.3,0.895,1.04
CCTACTGGCCCAAGGTCATTGATCAGTCAAAGCA,2.91,3.24,2,3.52,0.491,3.62,0.964,2.19,0.438,1.29
AGAATGAGGTTAAGCTCAGGGAAACAGAATACAT,2.88,1.94,-0.491,1.79,-0.626,3.77,2.4,2.58,0.895,1.48
ATCGAAAGGTCGACGAGGGGAGTATACACCGTTT,4.13,3.51,0.159,2.8,1.07,4.15,2.47,2.77,0.952,1.67
CCTCCTAGGTCATGGTCAGCTAATCTACAGTATG,3.85,2.79,0.804,2.24,0.0954,3.8,2.72,2.89,0.958,2.09
ATATGTAGGATAAGGGTCATTCAGGTTGGTTCGC,3.71,4.09,2.42,3.73,1.19,5.39,9.65,8.92,10.3,10
CGGACTAGGTCATTGACAGGACAGTGAATAGTAA,3.76,2.45,0.229,1.86,-0.21,4.05,6.69,5.73,2.87,4.89
CCGACTGGGGCAGAGGTTACCATACTCAGTACGA,0.287,0.761,-0.0955,1.34,-1.08,3.62,8.22,7.57,6.11,7.57
CCTACTGGGCCATTCAGAGGTCATTTATCATATG,2.65,4.36,8.31,4.14,1.15,3.75,2.29,2.85,0.841,1.78
CAAACTAGATCAAGAGGTCAAAGTCCGCTTCCCG,4.72,5.55,6.71,5.21,1.87,5.77,4.08,4.85,2.67,4.71
GCTATTGGTTGAAAGGGCAACCGAATGATTCTCG,0.353,0.664,-0.156,0.954,-0.225,2.36,2.29,4.34,1.94,4.37

Sequence,PBM binding z-score [1],PBM binding z-score [2],PBM binding z-score [3],PBM binding z-score [4],PBM binding z-score [5],PBM binding z-score [6],PBM binding z-score [7],PBM binding z-score [8],PBM binding z-score [9],PBM binding z-score [10]
ATCGAAAGGTCGACGAGGTGAGCATACACCGTTT,4.55,3.16,0.0611,2.6,0.486,4.14,2.93,3.33,0.968,2.23
ACTATTAGTTGACTTCGGGCAACCGATACGACGC,0.0947,0.0355,0.567,0.0208,0.752,-0.237,0.757,0.358,0.0391,0.162
ACAGACAGGTGATGAAGGTAACTCAGGCTATCAT,-0.17,-0.295,-0.208,-0.204,-0.527,0.152,0.816,-0.0244,-0.0108,-0.132
CCTACTGGGCCATCAGGACATTGATATCAACGTT,0.247,-0.3,0.171,-0.621,-0.424,0.703,1.19,1.26,0.361,0.825
TCTGCTAGGTCAACGATAGTCAGCTAATCTGCTA,3.23,2.35,-0.23,1.4,-0.0504,3.14,2.53,3.15,1.95,2.82
ACTAGTTGGTCAGCTGATGTCACACACAATTCGG,0.0768,-0.317,-0.115,0.235,-0.112,0.0483,0.943,0.0634,0.0518,0.0179
CCGACTGGGGCATAAGGGTACCATAAGCCAGCCC,-0.549,-0.376,-0.527,-0.624,-1.67,0.305,1.3,1.35,-0.296,1.18
CGTCCAAGGTCATAGGAGGTAAGTGAAGACAGAT,7.22,5.32,0.86,3.76,0.57,5.49,4.65,4.94,1.76,3.49
TCTGCTAGGTCAACGATGGTCAGCAAATCTGCTA,3.33,2.48,-0.168,1.69,-0.321,3.27,2.79,3.15,2.13,2.56
CGTCAGAGTTCAACTAAGGTAACGTAAAGCACGC,6.8,5.7,3.39,3.95,1.39,4.78,3.46,3.98,1.19,2.53
AGAATGAGGTTAAGATAAGGGAAACAGAATACAT,2.28,2.29,0.217,1.88,0.218,3.48,2.73,2.29,0.99,1.69
TCTTGAAGATCAAAGGTTAAGAAAGCCGAAGCCT,1.84,2.29,0.0814,2.16,-0.506,4.1,4.39,5.89,5.18,6.85
TACACAGGGTCAAAGGCCAGAGTACGAATGTCGA,6.94,5.94,1.96,4.44,1.69,5.95,7.46,7.03,4.73,6.42
CCTAGTTGGTCAAGGCCACACACGCTATAGGTAC,0.421,0.312,0.477,0.547,0.294,0.252,0.917,0.608,-0.0145,0.142
ATCTGTAGGTAAAAGTTCAGTGAATCCCGAGGAT,0.442,1.21,0.955,0.989,0.43,4,8.09,7.62,7.35,8.71
ATCTAAAGGTCGAGGTGAGTATAGAGAAAGGGAA,4.67,4.45,0.751,3.06,1.17,4.61,3.83,4.02,1.72,3.16
ATCTCTCGGTAAAAGTTCAGTGAATCCCGAGGAT,0.576,1.16,1.29,1.07,1.12,2.92,3.81,5.71,3.76,6.34
ACAGACAGGTGATGAAGGCAACTCAGGCTATCAT,-0.379,-0.449,-0.41,-0.706,-0.333,-0.357,0.764,-0.331,-0.116,-0.446
CCGACTGGGGCAAGGTTACCATGACGCACAGCCA,-0.0845,0.558,0.0292,0.445,-1.06,1.87,2.78,3.14,1.24,2.47
CTGCCAAGGTGAACAAGGTCGTTGATTACTATTC,0.873,0.86,-0.343,1.15,-0.569,2.25,0.839,1.1,-0.107,0.638
TTACCAAGGTGAAGGTCGTTGACCCCTCTGTAGA,6.12,5.25,2.15,4.5,-0.739,4.34,3.79,4.59,2.37,3.77
TTACTAAGGTGAAAGGTCGTTGATGCACGCCTTG,4.62,4.06,0.805,3.47,-0.065,5.91,9.26,8.57,8.09,9.29
CCTTACGGGTCACTCCAGGTTATAGCATCGGAGT,4.9,7.65,1.97,5.36,0.226,4.64,3.53,3.74,1.18,2.57
TCATATAGGCAAAGGTGAAAGTCGAACGATATGA,0.772,1.05,-0.253,1.07,-0.302,2.98,3.35,4.39,3.88,4.56
